Results: ChEMBL document CHEMBL3988442, “University of Dundee, Small-Polar-MMV Screening Library” (2021)
The campaign covered roughly 69,000 compounds. About 1,000 (1.4%) showed an effect of 50% or more. This is one part of a sample in which strong results are shown more often than they occur.

Test system: Leishmania donovani
Assay: Leishmania intramacrophage assay
Type: functional, organism-based
Set-up: scale not given: in the data most compounds retested in dose-response had high values

| SMILES | Percent Effect (30.3 µM, […]) | Percent Effect (30 µM, 30.03 µM) |
| --- | --- | --- |
| CCC(C)Oc1ccc(CNCCc2c[nH]cn2)cc1Cl (configuration not stated) | 99.79% | – |
| COc1ccc(F)cc1C(C(=O)O)N1CCCN(C2CCCC2)CC1 (configuration not stated) | 27.32% | – |
| CCO[C@@H]1CO[C@@]2(CCCN(C(=O)c3ccc(OC)c(F)c3)C2)C1 | – | 6.334% |
| COc1cccc(CN(C)C(=O)c2ccc(NC(C)=O)s2)c1OC | 52.82% | – |
| COc1ccc(CN2CC[C@@H](O)[C@@H]2Cc2ccccc2)cc1.O=C(O)C(F)(F)F | – | -18.25% |
| Cc1ccccc1CC1(CO)CCCN(c2ncncc2C(C)C)C1 (configuration not stated) | 60.98% | – |
| c1cncc(-c2noc(CCNc3ncnc4c3CCNCC4)n2)c1 | 24.85% | – |
| CNC(=O)N1C[C@H]2N(c3ncccn3)CCC[C@@]2(C(=O)NCC2CC2)C1 | 18.69% | – |
| COC(=O)CCCC(=O)N(C)CC1Cc2ccccc2CN1C (configuration not stated) | 11.82% | – |
| CC(C)(C)NC(=O)C1CSCN1S(=O)(=O)c1ccccc1F (configuration not stated) | -3.758% | – |
| C[C@H]1C[C@H]2CN(C(=O)c3cccc4c3OCCO4)CC[C@H]2O1 | -11.14% | – |
| Cc1ncccc1Oc1cncc(C2CCCN2Cc2cncn2C)n1 (configuration not stated) | 19.44% | – |
| O=C(CC1CC1)NCc1cn2c(n1)CN(C(=O)C1CCOCC1)CC2 | -40.34% | – |
| CCO[C@@H]1CO[C@@]2(CCN(Cc3ccc4c(c3)OCO4)C2)C1.O=C(O)C(F)(F)F | 22.42% | – |
| COc1ccc(CN2C[C@@H](CN(C)CCO)[C@@H](CO)C2)cc1Cl | 33.72% | – |
| CCCOc1cc(C)ccc1NC(=O)NCCNC(=O)C(C)C | -16.43% | – |
| O=C1CCCc2[nH]c(=O)c(C(=O)N3CCc4ccccc4C3)cc21 | 0.8668% | – |
| CCCN(CC)C(=O)c1cc(Cn2c(C)nc3ccccc32)[nH]n1 | 56.73% | – |
| CNS(=O)(=O)c1ccc(CNC(=O)N(C)CC(C)C)cc1 | 72.03% | – |
| CSCC[C@H](N)c1nnc(SCc2cc(C)ccc2C)o1.Cl | 51.5% | – |
| CN1CCN(c2ncc3c(=O)n(-c4cccc(F)c4)c(=O)[nH]c3n2)CC1 | – | 19.86% |
| COc1ccc(C[C@H]2CN(C(=O)c3cc(C)no3)CC[C@H]2OC)cc1 | 7.467% | – |
| O=C(O)C1CN(c2cncc(Cc3ccccc3)n2)C1 | 57.22% | – |
| Cc1ccc(C(=O)N2Cc3c(CN(C)C)nn(C)c3C2)cc1C.O=C(O)C(F)(F)F | 35.58% | – |
| O=C(c1cocn1)N1CCC[C@]2(C[C@@H](OCC3CC3)CO2)C1 | 14.29% | – |
| Cc1c(-c2ccccc2)nc2c(c(C)c(C)n2CCN(C)C)c1N | 99.06% | – |

| SMILES | Percent Effect (30.3 µM, […]) | Percent Effect (30 µM, 30.03 µM) |
| --- | --- | --- |
| Cc1nc(N)ncc1C(=O)N1CCCC(CCc2ccc(F)c(F)c2)C1 (configuration not stated) | 6.718% | – |
| CN1CCOC(CNCC(=O)NCCC2=CCCCC2)C1 (configuration not stated) | 0.5751% | – |
| CCCC(=O)Nc1ccc(CC(=O)N(C)CCc2cn[nH]c2)cc1 | 12.21% | – |
| Cc1csc(N2CCN(Cc3cnc(C)s3)CC2C)n1 (configuration not stated) | – | 50.44% |
| Cc1ccc2c(ccn2CCC(=O)NC[C@@H]2CCCN3CCCC[C@H]23)c1 | – | 28.72% |
| N#CC1(C(=O)N2CCOC(c3ccc(F)cc3)C2)CCCCC1 (configuration not stated) | 33.91% | – |
| C[C@@H]1CN(Cc2cccc(F)c2)C[C@]12CCN(Cc1cccnc1)C2=O.O=C(O)C(F)(F)F.O=C(O)C(F)(F)F | -0.6911% | – |
| O=C(c1ccc(O)c(Cl)c1)N1C[C@@H](CN2CCCCCC2)[C@@H](CO)C1 | -29.45% | – |
| Cc1cc(N2CCC(N(C)C(=O)c3ccccc3)CC2)nc(C)n1 | – | 62.61% |
| CNS(=O)(=O)c1ccc(CNC(=O)N(CC(C)C)C(C)C)cc1 | -6.25% | – |
| COc1ccccc1C1(CNc2snc(Cl)c2C#N)CCCC1 | 7.398% | – |
| O=C1CC(c2cccnc2)c2c(c(C(=O)O)cn2-c2ccccc2)N1 (configuration not stated) | – | -20.51% |
| CC1(C(=O)NC2CCCC2)CCCN(c2ncccn2)C1 (configuration not stated) | 2.815% | – |
| Cc1nc(N2C[C@@H](CN3CCCN(C)CC3)[C@@H](CO)C2)c2ccsc2n1 | -13.66% | – |
| c1ccc(Oc2ccc(OC34CCCN(CC3)C4)cc2)cc1 (configuration not stated) | 89.06% | – |
| CCNc1ncc(-c2cc(-c3ccn(C)c3)nc(N)c2C#N)cn1 | -7.222% | – |
| Cc1cc(C)n(-c2cncc(N3CCC(C(=O)N(C)C)CC3)n2)n1 | -6.574% | – |
| CC(c1ccco1)N(C(=O)Cn1nc2n(c1=O)CCCCC2)C1CC1 (configuration not stated) | -5.38% | – |
| CN1C[C@@H](C(=O)N2CCOCC2)[C@@]2(CCc3ccccc3C(=O)N2)C1 | 0.0295% | – |
| COCCCN1CC2(CCCCN2C(C)=O)CC1=O (configuration not stated) | 13.42% | – |
| O=C(Nc1nncs1)c1ccc(O)nc1 | 16.66% | – |
| O=C(C1CCCO1)N1CCC2(CC1)COCCN(Cc1cccnc1)C2.O=C(O)C(F)(F)F.O=C(O)C(F)(F)F (configuration not stated) | 54.72% | – |
| Cc1cccc(CN2CCc3ncnc(N4CCCC4)c3CC2)n1.O=C(O)C(F)(F)F | 43.68% | – |
| C/N=C1/c2cc3cc(OC)ccc3n2CCN1Cc1ccccc1.Cl | 64.09% | – |
| CCOCCC(=O)NC(Cc1ccc(C)cc1)c1ccccn1 (configuration not stated) | 16.59% | – |
| O=C(O)C(F)(F)F.O=C1CC2(CCCCN2CC2CC2)CN1c1ccccc1 (configuration not stated) | 20.41% | – |
